# In article PMC7819943, “Rice protein-binding microarrays: a tool to detect cis-acting elements near promoter regions in rice”:
# Over roughly 35,000 sequences, “fluorescence intensity (a.u.)” has its median near 10,000; the highest 2% begin near 52,000. The entries come from a sample that favours the highest values as a whole.
# Molecular target: T1, OsWOX13 (Oryza sativa, UniProt Q5QMM3 1-267)
# T1 sequence: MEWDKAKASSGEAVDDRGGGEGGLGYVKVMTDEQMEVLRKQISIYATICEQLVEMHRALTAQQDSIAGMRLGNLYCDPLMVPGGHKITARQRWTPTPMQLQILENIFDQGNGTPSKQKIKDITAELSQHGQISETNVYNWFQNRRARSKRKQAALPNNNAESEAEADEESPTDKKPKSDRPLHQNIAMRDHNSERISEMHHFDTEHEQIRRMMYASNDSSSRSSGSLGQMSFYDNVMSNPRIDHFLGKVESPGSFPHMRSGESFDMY
# Assay: protein-binding microarray (RPBM); PBS, 2% BSA, 51.3 ng/ul salmon testes DNA, 50 uM zinc acetate, 200 nM TF, 25 C, 1 h; high values mean tight binding
# Details: protein: recombinant; tags: N-terminal polyhistidine and DsRed monomer fusion (pET32a); label: CyDye5-dUTP incorporated in the synthesized complementary strand; 3' TTTTT single-stranded linker to array surface; dsDNA, one strand shown
# Summary of the method: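 An Axon 4000B scanner gave the binding signal as per-feature fluorescence intensity in arbitrary units. This followed washing of a custom Agilent array that had been incubated for 1 h at 25 °C with 200 nM protein in PBS, 2% BSA, salmon testes DNA and 50 µM zinc acetate. The proteins were transcription factors fused at the N-terminus to polyhistidine and DsRed, expressed in E. coli BL21-CodonPlus and purified on Ni–NTA.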
row,Sequence,binding signal
1,AATAATTGAATATATTTTCATAATAAATGTGTGTTGAGTTCGGAGTCACCTAGTGCAG,38400 fluorescence intensity (a.u.)
2,TATATATATATATATATATATATATATATATATATAGACACGGAGTCACCTAGTGCAG,7880 fluorescence intensity (a.u.)
3,AAGATTGGATTCGCTGCAATACCATCACTAAACTCGGCTTCGGAGTCACCTAGTGCAG,12800 fluorescence intensity (a.u.)
4,GTTATGTAATTAAAACGTTGTTTTCTTCTAATATATTGTCCGGAGTCACCTAGTGCAG,7150 fluorescence intensity (a.u.)
5,TGATTAAAATTGACATTAAAATTATAGTTTTGTGATGACTCGGAGTCACCTAGTGCAG,19100 fluorescence intensity (a.u.)
6,ATAGATAGATTTCTCCATAAGTAATTACATTGTAGGTAGGCGGAGTCACCTAGTGCAG,28500 fluorescence intensity (a.u.)
7,CGGATTGATCGACGGCGAAGAATGAAGCTCACCAGAATTTCGGAGTCACCTAGTGCAG,5290 fluorescence intensity (a.u.)
8,GGAGTGATTAAATTAGTTAATTAGTTAATAATCCCATTGACGGAGTCACCTAGTGCAG,56800 fluorescence intensity (a.u.)
9,ACCGTGATTACGGTAATTGGAAATATAAAAGAGATGGGAGCGGAGTCACCTAGTGCAG,56800 fluorescence intensity (a.u.)
10,GAGCATGATTACTTAAATATTAGCTAATTCTTTCTTTAAACGGAGTCACCTAGTGCAG,15500 fluorescence intensity (a.u.)
11,TATGATAAAATTGTTACATCATTTACCAGATGATTTAGAACGGAGTCACCTAGTGCAG,7880 fluorescence intensity (a.u.)
12,GGAAATTTAACTATTTGCCACTTTTAGGTTTATCAATTATCGGAGTCACCTAGTGCAG,4880 fluorescence intensity (a.u.)
13,AATAATTGAATATATTTTCATAATAAATTTGTCTTGGGTTCGGAGTCACCTAGTGCAG,44400 fluorescence intensity (a.u.)
14,AACTGATATGTAGGGTATGATTGTAATGAAATTACGATTGCGGAGTCACCTAGTGCAG,10700 fluorescence intensity (a.u.)
15,GTGACTGATTGACAGTATCAACCATCTAGTGTTAAGATAGCGGAGTCACCTAGTGCAG,52800 fluorescence intensity (a.u.)
16,TCCATTGATTGAGGAATAGTGCCAGCTTTAGATTTGCTCCCGGAGTCACCTAGTGCAG,53400 fluorescence intensity (a.u.)
17,TCGCTAATAAATCATATGATGTCATGGGCCCGAGACATCTCGGAGTCACCTAGTGCAG,3380 fluorescence intensity (a.u.)
18,AAAATATCAATTGGCCATAATCATTGTAAGCACTATACAGCGGAGTCACCTAGTGCAG,7780 fluorescence intensity (a.u.)
19,TGCTAATAAATCTTGATTTGTTTCACATAGAAGCTGCATCCGGAGTCACCTAGTGCAG,26400 fluorescence intensity (a.u.)
20,AACTTAATTTGATAAGAAAATTTAGTGGAGTCACCACAAGCGGAGTCACCTAGTGCAG,44100 fluorescence intensity (a.u.)
21,CTCTAGTTGATGATGGAAATCATTGACAAGAACTATAGCACGGAGTCACCTAGTGCAG,22100 fluorescence intensity (a.u.)
22,CATGATTGCTCATCTTTGTATTAAAAGAAATAATTTATGTCGGAGTCACCTAGTGCAG,53500 fluorescence intensity (a.u.)
23,AGTCATCAAAATTACGCATGTAATTAGTATATATAATTATCGGAGTCACCTAGTGCAG,9910 fluorescence intensity (a.u.)

row,Sequence,binding signal
1,ATAAATAGTAATTGACATTAAGAATGGGACCCACACTCTACGGAGTCACCTAGTGCAG,53000 fluorescence intensity (a.u.)
2,AATTAACGGAGGAAACTCCAATCAGATACGCAGACGGACACGGAGTCACCTAGTGCAG,8430 fluorescence intensity (a.u.)
3,TAATAGATAGATAGATAGATAGATAGATTAGTAATTTAGACGGAGTCACCTAGTGCAG,30600 fluorescence intensity (a.u.)
4,TTAATATAAAAGTAATTATTTAAATTGTAGAAACAATTTACGGAGTCACCTAGTGCAG,5710 fluorescence intensity (a.u.)
5,CATATCCCATTTGCCAATCACACCCTGAGAGTATGTATATCGGAGTCACCTAGTGCAG,6560 fluorescence intensity (a.u.)
6,GATCGATTTGGTTTTGTTGATTTGATCTGGCCGGACAAGGCGGAGTCACCTAGTGCAG,3980 fluorescence intensity (a.u.)
7,GCTAATAGATTGCTATTGTATCTGCTCTTATGCATGATCGCGGAGTCACCTAGTGCAG,61200 fluorescence intensity (a.u.)
8,AAATAACAAATTTGACTGTGAATATACGTATACTAGTTAGCGGAGTCACCTAGTGCAG,19300 fluorescence intensity (a.u.)
9,AGAGAATTGAATTAATCCGTGTGATATATCACTAAAATTCCGGAGTCACCTAGTGCAG,5900 fluorescence intensity (a.u.)
10,GATTAATTAGATTTAATAAATTCATCTCGCAGTTTACAGGCGGAGTCACCTAGTGCAG,62200 fluorescence intensity (a.u.)
11,TTAAAATTATGTTTGAAAATTTAAATTTTAGACGCGGCTTCGGAGTCACCTAGTGCAG,14900 fluorescence intensity (a.u.)
12,ATATCAATTAATGCTTCAAGATTAGCACCCATATTATATGCGGAGTCACCTAGTGCAG,35100 fluorescence intensity (a.u.)
13,TAGTACTACTCATCACCAATCAGCTGCCACACATGCATGGCGGAGTCACCTAGTGCAG,5430 fluorescence intensity (a.u.)
14,TTTAATTTTATGTTTTGATTTTAATCTATATCTCTTCTCTCGGAGTCACCTAGTGCAG,22600 fluorescence intensity (a.u.)
15,TCAGACAAATTAAGTTTTAGCTTAGCTTATCACTTAACGGCGGAGTCACCTAGTGCAG,7680 fluorescence intensity (a.u.)
16,CATTGATGACACAAAATAGTAGCAACTAAACAAACCAGAACGGAGTCACCTAGTGCAG,6690 fluorescence intensity (a.u.)
17,CATTTGCTAATGATGGATTAATTAGGCTTAATAAATTTGTCGGAGTCACCTAGTGCAG,19900 fluorescence intensity (a.u.)
18,GGATAAAATTTAAATTGTACCAGTTTACGACGAATTACATCGGAGTCACCTAGTGCAG,8600 fluorescence intensity (a.u.)
19,AATCAATTTAATAATTGATTAAACAGAGCAAATTTTAGCTCGGAGTCACCTAGTGCAG,65100 fluorescence intensity (a.u.)
20,TTGAGCACTAATTAATCATTAGGTGGCCTAATCAACAGCTCGGAGTCACCTAGTGCAG,22000 fluorescence intensity (a.u.)
21,GATCGAATTGGTAAATCAAATGTCTCTAAATTCTCTCCATCGGAGTCACCTAGTGCAG,4550 fluorescence intensity (a.u.)
22,GATTAATTAGGCTTCATAAATTCGTCTCGCAGTTTACAGGCGGAGTCACCTAGTGCAG,30800 fluorescence intensity (a.u.)
23,GGGTGATATAAATTAGGAGGTGATAATAATTATTTCTTGGCGGAGTCACCTAGTGCAG,26700 fluorescence intensity (a.u.)
